Data published in PubChem BioAssay AID618 (Sanford-Burnham Center for Chemical Genomics, 2007).
The campaign covered roughly 87,000 compounds. About 540 (0.62%) were called active. No rule for the calls is given here. For the sample, actives were picked, then their nearest neighbours and some compounds at random. Measured potencies and affinities stand elsewhere.

Assay: MT1-MMP gene expression reporter suppression – cell-based, luciferase reporter, luminescence (AID 618);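 also: actives suppress MT1-MMP promoter-driven transcription so potencies describe inhibitors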
Details: MT1-MMP promoter luciferase reporter cells

Row | Compound | outcome
1 | COc1ccccc1NC(=O)CSc1nccc(=O)[nH]1 | inactive
2 | CCOC(=O)c1ccccc1NC(=O)CN(c1ccccc1C)S(C)(=O)=O | inactive
3 | CCOCc1nnc(NC(=O)CCc2ccccc2)s1 | inactive
4 | O=c1/c(=C\c2ccc3c(c2)OCO3)sc2n1CCCN=2 | inactive
5 | CCc1ccc(OCc2ccc(C(=O)NCc3ccccn3)o2)cc1 | inactive
6 | COc1cccc(-c2cn3nc(C)c(C)nc3n2)c1 | inactive
7 | CCOc1ccc(C2C(C(=O)c3cccs3)=C(O)C(=O)N2CCCn2ccnc2)cc1 (stereo unspecified) | inactive
8 | CNc1nnc(-c2cccc(N(C)C)c2)s1 | inactive
9 | Nc1ccc(Br)c2c1C(=O)c1ccccc1C2=O | inactive
10 | CCc1cc(=O)oc2cc(OCC(=O)N3CCc4ccccc43)ccc12 | inactive
11 | O=C(CSCCO)Nc1ccc(C2CCCCC2)cc1 | inactive
12 | CC1=C(C(=O)OCc2ccccc2)C(c2ccc3ccccc3c2)NC(=O)N1CCCCCC(=O)O (stereo unspecified) | inactive
13 | COc1ccc(-c2nc3n(c2Br)CCC3)cc1 | inactive
14 | COc1ccc(-c2cn3cc(C)ccc3n2)cc1OC | inactive
15 | c1ccc(Nc2ccccc2Nc2ccccn2)nc1 | inactive
16 | O=c1c2ccccc2nc2n1CCC2 | inactive
17 | O=C(NCc1ccc(F)cc1)C1CCC(=O)N1CCc1ccccc1 (stereo unspecified) | inactive
18 | Cc1ccc(Cl)cc1NC(=O)CCC(=O)Nc1cc(Cl)ccc1C | inactive
19 | O=C(Nc1ccncc1)c1ccc2c(c1)OCCO2 | inactive
20 | Cc1cc(NC(=O)CSc2nc(C(C)C)nc3sc4c(c23)CCCC4)no1 | inactive
21 | CCN1CCN(C(=O)c2cc3cc4ccc(OC)cc4nc3s2)CC1 | inactive
22 | COc1ccc(Nc2nc(N3CCCC3)c3ccccc3n2)cc1 | inactive
23 | COC(=O)c1ccc(Nc2nc(C)cc(C)n2)cc1 | inactive
24 | CC(=O)CSc1nnc(-c2ccc3c(c2)OCO3)o1 | inactive

Row | Compound | outcome
25 | O=C(C1CCCCC1)N(Cc1ccccc1)c1ccccn1 | inactive
26 | O=c1c2ccccc2ncn1Cc1nc2ccccc2s1 | inactive
27 | CCc1ccc(-c2nc(-c3ccncc3)no2)cc1 | inactive
28 | Cn1c(=O)c2c(nc(SCCCC#N)n2Cc2c(F)cccc2Cl)n(C)c1=O | inactive
29 | CCOC(=O)CN(C(=O)Cn1nnc2ccccc21)C(C(=O)NCCOC)c1ccccc1C (stereo unspecified) | inactive
30 | CCc1nn2cc(-c3ccccc3)nc2s1 | active
31 | COc1cc(-c2nc3ccccc3s2)ccc1O | inactive
32 | Cc1ccc(C(=O)Nc2ccccc2OC(F)F)cc1 | inactive
33 | CN(C)C(=O)N1CCC(C(=O)NCc2ccc(F)cc2Cl)CC1 | inactive
34 | Cc1ccc(O)c(C(=O)CC(=O)c2cccc(F)c2)c1 | inactive
35 | O=C(CN1CCN(c2ccccc2)CC1)Nc1c(C(=O)C2CC2)oc2ccccc12 | inactive
36 | COc1ccc(-c2cn3ccc4ccccc4c3n2)cc1 | inactive
37 | CCC1CCCCN1S(=O)(=O)c1ccc(NC(=O)CSc2ncccc2C(=O)O)cc1 (stereo unspecified) | inactive
38 | CCCCNC(=O)n1c(SC)nc2ccccc21 | inactive
39 | Oc1ccc(CN2CCc3ccccc3C2)c2cccnc12 | inactive
40 | CCOC(=O)C1CCN(Cc2ccc(F)cc2F)CC1 | inactive
41 | O=C(COc1ccc(CO)cc1)Nc1ccc(F)cc1 | inactive
42 | COC(=O)c1nn(-c2ccc3c(c2)OCO3)cc1O | inactive
43 | COc1ccc(OC)c(NC(=O)c2ccc(NS(=O)(=O)c3c(C)noc3C)cc2)c1 | inactive
44 | CCN(CC)c1ccc2cc(-c3nc4ccccc4n3C)c(=O)oc2c1 | inactive
45 | O=C(Nc1ccc(-c2nc3cc(Cl)ccc3o2)cc1)C1CCCO1 (stereo unspecified) | inactive
46 | Cc1cnc(C)c(N2CCC(C(=O)NC(C)c3cccs3)CC2)n1 (stereo unspecified) | inactive
47 | CC(=O)Nc1cccc(Oc2ccc(-c3noc(C)n3)cc2)c1 | inactive
48 | Cc1ccsc1C(=O)OCc1csc(-c2ccccc2)n1 | active

Row | Compound | outcome
49 | CC1=CC(C)(C)N(S(=O)(=O)c2ccc(C)cc2)c2ccc(C)cc21 | active
50 | O=C(CN1CC(c2ccccc2)CC1=O)OCc1ccccc1F (stereo unspecified) | inactive
51 | O=S(=O)(c1ccc(Oc2ccc(S(=O)(=O)N3CCOCC3)cc2)cc1)N1CCOCC1 | inactive
52 | COc1ccccc1-c1nnc(SCC(=O)O)n1C | inactive
53 | CCc1nnc(NC(=O)CSc2nc3c(cc2C#N)CCCC3)s1 | inactive
54 | CN=c1scc(C)n1/N=C/c1ccc(O)cc1 | inactive
55 | Cc1nnc(C)n1/N=C/c1ccc2c(c1)OCCO2 | inactive
56 | O=c1cc(-c2ccccc2)[nH]c2ccccc12 | inactive
57 | Cc1ccc(-c2nnc(-c3ccccc3)o2)cc1 | inactive
58 | COCCn1c(C)cc(C(=O)CSc2nnc(C)s2)c1C | active
59 | CCC1=Nc2cc(C(=O)NCCCOC)ccc2Sc2ccccc21 | active
60 | COC(=O)[C@H](C)NC(=O)Nc1ccccc1F | inactive
61 | O=c1c2ccccc2cnn1-c1ccc(Br)cc1 | inactive
62 | O=C(Nc1ccc(N2CCCCC2)cc1)c1ccc(F)cc1 | inactive
63 | COc1ccc(-c2nc(-c3cccc(C)c3)no2)cc1OC | inactive
64 | CNc1nc(-c2ccccn2)nnc1-c1ccccc1 | inactive
65 | Nc1nc(-c2ccc(Cl)cc2)cn1N | inactive
66 | Cc1ccc(Oc2cc(-n3nc(C)cc3C)ncn2)cc1 | inactive
67 | CN1Cc2cc(C(=O)c3cc(Cl)cc(CSc4ncccn4)c3O)cnc2NC1=O | active
68 | Cc1ccc(NC2=C/C(=N\S(=O)(=O)c3cccs3)c3ccccc3C2=O)c(C)c1 | inactive
69 | COc1ccc(CS(=O)(=O)/C(Cl)=C(/Cl)C(=O)Nc2ccc(OC)nc2)cc1 | active
70 | COc1cc(C2=NOC(C(=O)NCc3cccs3)C2)cc(OC)c1OC (stereo unspecified) | inactive
71 | Cc1ccc(NC(=O)CS(=O)CC(=O)NCC2OCCc3ccccc32)c(C)c1 (stereo unspecified) | inactive
72 | CCCCCCc1ccc(OCC(=O)O)cc1OCC(=O)O | inactive

Row | Compound | outcome
73 | CC(C)Nc1ncnc2c1cnn2-c1ccccc1 | inactive
74 | O=C1CCC(C(=O)OCc2c(Cl)cccc2Cl)N1 (stereo unspecified) | inactive
75 | CC(C)c1ccc2oc(-c3ccc(NC(=O)c4ncn[nH]4)cc3)nc2c1 | inactive
76 | O=c1ccc2ccc(OCc3nnc(-c4ccccc4Br)o3)cc2o1 | inactive
77 | COc1cc2c(cc1NC(=O)CN1C(=O)NC3(CCc4ccccc43)C1=O)oc1ccccc12 (stereo unspecified) | inactive
78 | CC1=CC(C)(C)N(S(=O)(=O)c2ccc(C)cc2)c2cc(C)ccc21 | active
79 | O=C(OC1CCOC1=O)c1ccc(-c2nc3ccccc3s2)s1 (stereo unspecified) | inactive
80 | CCOC(=O)N1CCN(C(=O)c2ccc3nc(N4CCC(C)CC4)sc3c2)CC1 | inactive
81 | Cc1c(NC(=O)c2cnn3c2NC(c2ccc(Br)cc2)CC3C(F)(F)F)c(=O)n(-c2ccccc2)n1C (stereo unspecified) | inactive
82 | O=C(Nc1nnc(-c2ccc(Cl)s2)o1)C1CCCCC1 | inactive
83 | CS(=O)(=O)Nc1ccccc1C(=O)Nc1ccccc1Cl | inactive
84 | COCCN1C(=O)c2ccccc2C(C(=O)NCCCN2CCCC2)C1c1c[nH]c2ccccc12 (stereo unspecified) | inactive
85 | Cc1ccc(S(=O)(=O)N(C)Cc2ccc(-c3nnc4n3CCC4)cc2)cc1 | inactive
86 | Cc1nc2ncnn2c(N2CCC(C(=O)NCC3CCCO3)CC2)c1Cc1ccccc1 (stereo unspecified) | inactive
87 | C=COCCn1c(=N)n(CCC)c2ccccc21 | inactive
88 | O=C(O)c1ccccc1COc1ccccc1Cl | inactive
89 | CCC(=O)Nc1cc2nn(-c3ccccc3)nc2cc1Cl | active
90 | CN1CCc2c(sc3c2c(=O)n(-c2ccccc2)c2nnc(SCc4ccc(Cl)cc4)n32)C1 | inactive
91 | CCOC(=O)c1c(C)sc2c1N(C(=O)CN(CC)CC)c1cc(Cl)ccc1S2 | inactive
92 | O=C1CS/C(=C/C(=O)c2ccccc2)N1 | inactive
93 | Cc1cccc(NCc2ccccc2O)n1 | inactive
94 | C=CCNc1sc(C(=O)c2ccc(Br)s2)c(N)c1C#N | inactive
95 | COc1ccc(S(=O)(=O)Nc2cc(Cl)ccc2OC)cc1 | active
96 | COc1ccc(-c2noc(CCC(=O)NCCCN3CCC(Cc4ccccc4)CC3)n2)cc1 | inactive

Row | Compound | outcome
97 | Cc1cc(N2CCOCC2)nc(SCC(=O)c2ccccc2)n1 | inactive
98 | CCN(CC)C(=O)CSc1nnc(-c2ccccn2)n1-c1ccc(C)c(C)c1 | inactive
99 | Cc1cc(C)cc(NC(=O)CCn2ccnc2C)c1 | inactive
100 | CCCCn1c(CCNC(=O)CCC)nc2ccccc21 | inactive
101 | CCN1C(=O)/C(=C2\C=Cc3ccccc3N2CC)OC1=S | inactive
102 | COc1ccc(NS(=O)(=O)c2cc(C)ccc2NC(=O)c2cc(C)oc2C)cc1 | active
103 | O=C(N/N=C/c1ccc([N+](=O)[O-])s1)c1cccc(Br)c1 | inactive
104 | CC(C)(C)Nc1nc(NCc2cccnc2)nc(N2CCOCC2)n1 | inactive
105 | CC(C)n1c(-c2ccc(N(C)C)cc2)nc2ccccc21 | inactive
106 | COc1ccc2c(c1)Sc1ccccc1N2CCN(C)C | active
107 | CC1(C)CC(=O)C(C2C3=C(CC(C)(C)CC3=O)Oc3ccccc32)=C(O)C1 (stereo unspecified) | inactive
108 | Cc1ccc2c(c1)c1c3n2CCN(C(=O)C2CC2)C3CCC1 (stereo unspecified) | inactive
109 | COCCn1c(C)cc(C(=O)COC(=O)c2n[nH]c3ccccc23)c1C | active
110 | O=C(NCCN1CCN(Cc2ccccc2Cl)CC1)Nc1ccccc1 | inactive
111 | CCCC(=O)Nc1c(-c2cccs2)c(=O)c2ccccc2n1CC | inactive
112 | CCCc1cc(C(=O)Nc2nnc(C)s2)cs1 | inactive
113 | O=C1c2ccccc2C(=O)C1c1ccc2ccccc2n1 | active
114 | CCn1c(=O)c2c3c(sc2n(C)c1=O)CCC3 | inactive
115 | Cc1cc(-c2nn3c(C)nnc3s2)ccc1NC(=O)C(C)(C)C | inactive
116 | Cc1cc(NC(=O)CCCC(=O)Nc2ccc(F)cc2)no1 | inactive
